# The source made the active and inactive calls.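 Rule for the calls, unless noted: active = compounds lowering colon cancer cell viability after pretreatment blocking the GSK3B kinase; inactive = the rest.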
# Key:
# [1] = stimulators of nuclear beta-catenin in C2C12, primary screen, imaging, WNT3A-conditioned medium, mouse C2C12, NPC library (AID 1117326; in the data active = nuclear beta-catenin stimulation mostly above about 4.2%, no sharp cut-off; inactive = mostly below about 10%; note: reference of the scale not given here); conditions: stronger effect = higher value
# [2] = stimulators of insulin release from INS-1E, primary screen, cell-based, 5 mM glucose, NPC library (AID 1117329;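 active = compound raises insulin release from rat beta cells at 5 mM glucose, no numeric limit stated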; note: reference of the scale not given here); conditions: rat INS-1E insulin secretion, at 10 µM, stronger effect = higher value
# [3] = growth inhibition of GSK3B-pretreated HCT116 cells – cell-based, CellTiter-Glo, 0.2 to 20 µM (AID 1117336); conditions: HCT116 viability after GSK3B inhibitor, at 20 µM, stronger effect = higher value
# [4] = inhibition of endothelial tube formation, primary screen, imaging, VEGF stimulated, CD31 staining, tube area, NPC library (AID 1117340;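 active = compound that reduces growth-factor-driven endothelial tube area in a mixed cell culture, no cutoff stated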); conditions: VEGF-stimulated ADSC/ECFC co-culture, at 10 µM, stronger effect = higher value
# [5] = glucagon-like peptide 1 release enhancers, primary assay, NCI-H716 cell line, NPC library (AID 1117341;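 active = compound raises GLP1 secretion from the human gut endocrine cells, with no numeric limit stated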; note: reference of the scale not given here); conditions: NCI-H716 cells, at 10 µM, stronger effect = higher value
# [6] = HCT116 colon cancer cell growth inhibition, primary screen, CellTiter-Glo luminescence, NPC library (AID 1117342;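 active = compounds that lower survival of HCT116 colon cancer cells in the luminescence readout, no numeric limit stated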); conditions: at 20 µM (top of the series)
# [7] = CellTiter-Glo luminescent readout of SW480 viability loss, NPC library primary (AID 1117343;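 active = compounds that lower viability of the colon cancer cells in the luminescence readout, with no numeric limit stated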); conditions: CellTiter-Glo luminescence; at 20 µM (top of the series)
# [8] = decreased DLD-1 cellular survival, CellTiter-Glo luminescent readout, NPC compound collection, primary HTS (AID 1117346;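 active = compounds that lower survival of DLD-1 colon cancer cells in the luminescence readout, no cutoff given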); conditions: DLD-1 viability, CellTiter-Glo luminescence; at 20 µM (top of the series)
Structure (SMILES),nuclear beta-catenin stimulation ([1]; at 10 µM),"nuclear beta-catenin stimulation ([1]; stimulation, at 2 µM)",insulin secretion stimulation [2],viability decrease [3],tube area decrease [4],GLP1 secretion stimulation [5],inhibition of viability [6],viability decrease (inhibition) [7],viability decrease (inhibition) [8]
NC[C@H]1O[C@H](O[C@@H]2[C@@H](O)[C@@H](O[C@H]3O[C@H](CO)[C@@H](O)[C@H](N)[C@@H]3O)[C@H](N)C[C@@H]2N)[C@H](O)[C@@H](O)[C@H]1O,-1.2% (inactive),-0.6%,-0.8% (inactive),-36.2% (inactive),-10.7% (inactive),-0.1% (inactive),-13.3% (inactive),-2.1% (inactive),-23.8% (inactive)
Cc1ccc(S(=O)(=O)NC(=O)NC2CCCCC2)cc1,0.6% (inactive),0.3%,26.7% (active),-13% (inactive),-13.1% (inactive),-5.7% (inactive),0.6% (inactive),17.6% (inactive),-1.8% (inactive)
Nc1ccc(/C=C/c2ccc(N)cc2S(=O)(=O)O)c(S(=O)(=O)O)c1,0.5% (inactive),0.9%,0.1% (inactive),-4.75% (inactive),-11.3% (inactive),-0.8% (inactive),-10.1% (inactive),13% (active),-4.05% (inactive)
CCC(Cc1c(I)cc(I)c(O)c1I)C(=O)O (centres undefined),0.6% (inactive),0.3%,-0.2% (inactive),7.1% (inactive),-23.3% (inactive),-3.4% (inactive),-22.9% (inactive),11.5% (inactive),1.1% (inactive)
CCCCCCCCCCCCCCCCN,1.3% (inactive),1.3%,-2.4% (inactive),5% (inactive),6.5% (inactive),0.9% (inactive),5.9% (inactive),4.5% (inactive),-6.6% (inactive)
Cc1ncc(CO)c(C=O)c1O,-0.2% (inactive),0.6%,2.8% (inactive),-8.9% (inactive),-6.1% (inactive),-2.6% (inactive),13.3% (inactive),24.3% (inactive),-1.4% (inactive)
CC(=O)Nc1ccc(OCCOCCOc2ccc(NC(C)=O)cc2)cc1,0.3% (inactive),0.3%,-2.6% (inactive),0.7% (inactive),-0.3% (inactive),-1.2% (inactive),-3.5% (inactive),11.3% (inactive),-8.2% (inactive)
Cc1cccc(C)c1NC(=O)CN1CCCC1,-0.4% (inactive),0.7%,0.6% (inactive),4.2% (inactive),-6.7% (inactive),1.1% (inactive),37.9% (inactive),3.5% (inactive),2.4% (inactive)
CCCC(=O)O[C@]1(C(=O)COC(=O)CC)CC[C@H]2[C@@H]3CCC4=CC(=O)CC[C@]4(C)[C@H]3[C@@H](O)C[C@@]21C,-0.4% (inactive),-2.3%,0.8% (inactive),-8.8% (inactive),-9% (inactive),1.9% (inactive),6.6% (inactive),-5.5% (inactive),-2% (inactive)
CCCCCCCCCCCCCCCC[N+](C)(C)CC,13.3% (inactive),9.2%,0.7% (inactive),99% (active),106% (active),20.2% (active),99.1% (active),102% (active),101% (active)
O=c1[nH]c2ccccc2c(=O)n1CCCl,3.3% (inactive),1.4%,1.3% (inactive),41.6% (inactive),-18.9% (inactive),2.8% (inactive),30.4% (inactive),50.6% (active),20.2% (inactive)
C[C@H](CN1CCCC1)C(=O)c1ccc(C(F)(F)F)cc1,5.1% (inactive),-1.9%,8.3% (inactive),-5.5% (inactive),-4% (inactive),-0.4% (inactive),7.8% (inactive),73.8% (active),68.1% (active)
N[C@H](C(=O)O)[C@@H](O)c1ccc(O)c(O)c1,0.1% (inactive),0%,11.2% (inactive),31.7% (inactive),1.4% (inactive),-4.8% (inactive),6.7% (inactive),21.5% (inactive),2.8% (inactive)
Cc1cc(C)c(NC(=O)CN(CC(=O)O)CC(=O)O)c(C)c1Br,1.9% (inactive),0.6%,0.25% (inactive),29.2% (inactive),-4.1% (inactive),-3.7% (inactive),13.3% (inactive),4.7% (inactive),-14.9% (inactive)
CC(=O)c1cc2ccccc2s1,2.1% (inactive),1.1%,-1.3% (inactive),32.7% (inactive),-3.8% (inactive),0.1% (inactive),31.2% (inactive),32.8% (inactive),26.6% (inactive)
N=C(N)n1cccn1,0.3% (inactive),0%,9.4% (inactive),-5.8% (inactive),4.7% (inactive),-3.7% (inactive),6.5% (inactive),16.1% (inactive),-2.6% (inactive)

# From PubChem BioAssay
